This is part of a sample that, as a whole, favours compounds with a hit. Of some 79,000 tested, about 15% had one in any assay. Values without a mark were called inactive. Active and inactive are the calls of the source. No stated cut-off is given here; in the data, active means growth inhibition above about 70%; inactive means the rest.
What was measured:
[1] = NCI Yeast Anticancer Drug Screen. Data for the rad50 strain (AID 155);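 further: 0% = growth of vehicle-only cultures of the same strain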; conditions: S. cerevisiae rad50 strain growth inhibition; at 50.0 µM; active compounds read high
Summary of the method: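 Cells are treated with compound, grown, and their growth is then scored against vehicle-only cultures of the same repair-deficient yeast strain.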

[2] = NCI Yeast Anticancer Drug Screen. Data for the mec2-1 strain (AID 157); conditions: S. cerevisiae mec2-1 strain, at 50.0 µM, active compounds read high
Summary of the method: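 Vehicle-treated cultures served as reference for growth inhibition of compound-exposed mec2-1 yeast.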

[3] = NCI Yeast Anticancer Drug Screen. Data for the sgs1 mgt1 strain (AID 161);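 further: 0% = growth of cultures given vehicle only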; conditions: S. cerevisiae sgs1 mgt1 strain, at 50.0 µM, active compounds read high
Summary of the method: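 Test agents were incubated with a DNA-repair-mutant yeast strain. Growth was then read and compared against vehicle-treated controls.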

[4] = NCI Yeast Anticancer Drug Screen. Data for the cln2 rad14 strain (AID 165);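 further: 0% = growth equal to vehicle treated cultures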; conditions: S. cerevisiae cln2 rad14 strain, at 50.0 µM, active compounds read high
Summary of the method: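 Each compound was tested on cln2 rad14 yeast. Inhibition of growth was calculated against vehicle-exposed controls.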

[5] = NCI Yeast Anticancer Drug Screen. Data for the bub3 strain (AID 167); conditions: S. cerevisiae bub3 mutant strain, at 50.0 µM, active compounds read high
Summary of the method: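 Part of a panel of yeast mutants defective in DNA damage repair or cell cycle regulation. Each strain is grown with compound, and inhibition is calculated relative to solvent-treated cultures.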

[6] = NCI Yeast Anticancer Drug Screen. Data for the mlh1 rad18 strain (AID 175); conditions: S. cerevisiae mlh1 rad18 strain growth inhibition; at 50.0 µM; active compounds read high
Summary of the method: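 Vehicle-treated cultures served as the reference for growth inhibition in a yeast strain carrying DNA damage repair alterations exposed to each compound.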

Structure (SMILES) | growth inhibition [1] | growth inhibition [2] | growth inhibition [3] | growth inhibition [4] | growth inhibition [5] | growth inhibition [6]
c1cc(CNCCN2CCNCC2)ccn1 | 7.45% | -34.2% | -3.7% | -1.9% | -48.9% | 16.8%
COc1ccc2c(=O)c([Se]c3coc4cc(OC)ccc4c3=O)coc2c1 | 7.2% | -17.1% | 3.15% | -52.5% | -23.1% | 3.25%
NC(=O)C(CC(C(N)=O)C(N)=O)C(N)=O | 7.5% | 18.4% | -8.45% | -24.9% | 7.7% | -6.55%
CC(C)(C)CC(C)(C)c1ccc(OCCOc2ccc(C(=O)NCCNC(=O)c3ccc4ccccc4c3O)cc2N)cc1 | -13% | -5.25% | 3.85% | 26.4% | -7.1% | -16.6%
COc1cc2c(cc1OCc1ccccc1)NC(=O)C2 | 0.5% | 20.2% | 12.8% | -7.85% | -18.9% | -7%
CN1c2ccccc2C2CC(CC#N)CC(=O)C21 (stereo not given) | 18.9% | 13.7% | -8.1% | -12.2% | -20.2% | 20.2%
CCCCCCCCC(C)C | 1.25% | 3.35% | -0.3% | 10.8% | 1.65% | -2.65%
CSSC(SSC)C(SSC)SSC | -4.7% | 4.2% | 43.4% | 1.4% | 36.8% | 47.8%
COc1cc(O)c(C(=O)C2Cc3ccccc32)c(OC)c1 (stereo not given) | -20.6% | 12.5% | 24.1% | 21.6% | 9.1% | 41.8%
O=c1[nH]c2ccccc2c(O)c1-c1ccccc1 | 6.95% | 0.8% | -17% | -8.6% | -22.5% | 0.65%
CSc1ccc(NC(=O)SCc2ccccc2)cc1 | -3.5% | 5.15% | 1% | -2.7% | 15.9% | 8.55%
O=C(/C=C/c1ccco1)N1CCN(Cc2ccccc2)CC1 | 3.7% | 8.15% | 23% | 32.2% | 53% | 14.4%
CC1CSC(C)C(=O)N1 (stereo not given) | -11.2% | -3.65% | -5.75% | 7.55% | 15.8% | 2%
C=C(N1CCCCC1)N1CCCCC1 | -2.75% | -25.1% | -9.15% | -46.5% | -15.9% | -11.4%
C/C(=N\NC(N)=O)C1CCCc2ccccc21 (stereo not given) | 2.45% | -15.3% | -9.8% | -6.55% | -10.3% | 10.2%
CCN(CC)CCC1CCCCN1CC(=O)N1c2cc(Cl)ccc2NC(=O)CC1C (stereo not given) | 24.9% | 0.8% | 15.1% | -6.45% | 1.3% | 20.6%
Nc1nnc(-c2ccc(-c3nnc(N)o3)cc2)o1 | -33.6% | -12.9% | -8.55% | -31.1% | 4.05% | -7.25%
CC1OC(c2ccc(Cl)cc2Cl)OC1C (stereo not given) | 6.45% | -0.9% | 2.65% | 0.7% | 0.95% | 1.5%
CC(=O)c1c(-c2ccc(Cl)cc2)c(-c2ccc(Cl)cc2)nn(CCNC(C)C)c1=O | 96.7% (active) | 98.4% (active) | 95.8% (active) | 88.9% (active) | 80.5% (active) | 95% (active)
CC(Oc1cc(Cl)c(Cl)cc1Cl)C(=O)NC(Cc1ccccc1)C(=O)O (stereo not given) | 8.5% | 9.45% | 13.5% | 25.6% | -0.45% | 5.8%

From PubChem BioAssay (NCI)
